Experimental data from the supplement of paper PMC12636033.
± gives the standard deviation of the averaged measurements. Over roughly 33,000 sequences, “E-score (rank enrichment, -0.5 to 0.5)” has its median near -0.0075; the highest 2% begin near 0.23. For the sample, the highest values were picked, then their nearest neighbours and some sequences at random.

System: WT Max(13-93) synthetic (M65Nle)
Experiment: PBM 8-mer E-score (E-score (rank enrichment, -0.5 to 0.5)); higher = stronger preferential binding
Experimental: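 Protein binding microarray (universal PBM chip covering all 10-mers in fixed probe flanks) with chemically synthesized human Max(13-93) bHLH-LZ analogs (not full-length Max) bearing noncanonical residues (hArg, Tha, Aib, Nle at 65) and aromatic Cys staples. Read-out per 8-mer (and its reverse complement): E-score (rank-based enrichment, -0.5 to 0.5) and Z-score of median probe intensity.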

| Sequence | PBM 8-mer E-score |
| --- | --- |
| ACATGGGG | 0.273 ± 0.033 |
| GATGTGTA | -0.0106 ± 0.19 |
| CACATGCG | 0.29 ± 0.047 |
| CCTTCTCA | 0.0588 ± 0.1 |
| ATCATGTG | 0.264 ± 0.022 |
| CTATCTCC | -0.00138 ± 0.076 |
| ATAACAAT | 0.168 ± 0.0023 |
| CAAATCAA | 0.245 ± 0.008 |
| GTAGCACA | -0.0865 ± 0.011 |
| AACATGTA | 0.23 ± 0.087 |
| GCGGTACC | -0.176 ± 0.019 |
| CCACGAGC | -0.0509 ± 0.015 |
| ATGCAGGG | 0.0122 ± 0.03 |
| CAGCATAG | -0.0673 ± 0.062 |
| ATCCACAG | 0.0193 ± 0.067 |
| ACCCCCCG | -0.2 ± 0.1 |
| ATGTTTTA | 0.102 ± 0.043 |
| CCAAACAC | 0.242 ± 0.076 |
| AGAATCGG | -0.25 ± 0.048 |
| AATGACAA | 0.296 ± 0.089 |
| AACCATTA | 0.318 ± 0.052 |
| CTCGTTCC | -0.0941 ± 0.0052 |
| ATGAATGA | 0.126 ± 0.034 |
| GTCAAGAA | 0.12 ± 0.082 |
| CACGCGAA | 0.0737 ± 0.06 |

| Sequence | PBM 8-mer E-score |
| --- | --- |
| GATAAAGC | 0.179 ± 0.094 |
| CTGATCCC | -0.00057 ± 0.1 |
| CATGTGGG | 0.257 ± 0.075 |
| TGTGGTAA | 0.0282 ± 0.15 |
| GGTGGTAA | 0.11 ± 0.1 |
| CGCGCAAG | -0.09 ± 0.021 |
| AATGTGCG | 0.115 ± 0.0056 |
| ATGACAAA | 0.261 ± 0.11 |
| GTTTAAAA | 0.0508 ± 0.026 |
| CACGTAGC | 0.0038 ± 0.017 |
| ACATGCAG | 0.126 ± 0.044 |
| ATATTACG | 0.241 ± 0.0048 |
| CCCTCCCC | 0.171 ± 0.15 |
| GGCCTTTA | 0.0556 ± 0.0086 |
| TAGGTAAA | -0.0909 ± 0.038 |
| CCCTTTGC | -0.0228 ± 0.044 |
| AATGGCAT | 0.16 ± 0.14 |
| TACATACA | 0.275 ± 0.015 |
| GATGTGAC | -0.231 ± 0.026 |
| CTGCCCCC | -0.128 ± 0.089 |
| AGTATACA | 0.155 ± 0.15 |
| CTGGGTAC | -0.201 ± 0.15 |
| CGTGTGCC | 0.146 ± 0.14 |
| AAAAATAC | 0.2 ± 0.033 |
| ATGCGCAC | 0.102 ± 0.09 |

| Sequence | PBM 8-mer E-score |
| --- | --- |
| GCGCTAAC | -0.0628 ± 0.026 |
| ATATTCTC | 0.189 ± 0.055 |
| CATGCAGG | 0.0755 ± 0.026 |
| ATACTGTG | 0.012 ± 0.036 |
| TCACGTAA | 0.129 ± 0.01 |
| GGCTGCCC | -0.212 ± 0.043 |
| TGCCCGCA | 0.0712 ± 0.065 |
| GGACGTGA | -0.0819 ± 0.01 |
| GCATGTAA | 0.239 ± 0.0044 |
| ATTTATAA | 0.241 ± 0.035 |
| TTAGAGAA | -0.00786 ± 0.18 |
| CTCGAATA | -0.174 ± 0.064 |
| ACGGGGTC | -0.061 ± 0.014 |
| GTTTCGTA | 0.0743 ± 0.067 |
| TATCTGCA | 0.0121 ± 0.066 |
| AATACAAC | 0.233 ± 0.077 |
| CAAACACC | 0.118 ± 0.15 |
| AATAACAC | 0.0775 ± 0.12 |
| CATTATTC | 0.137 ± 0.063 |
| GGTGTATA | 0.108 ± 0.039 |
| CCCATCGA | -0.073 ± 0.074 |
| AACACGCG | 0.3 ± 0.08 |
| GTCCTAAC | -0.0552 ± 0.13 |
| AATCTACG | -0.0669 ± 0.058 |
| CCATAACG | -0.0417 ± 0.027 |

| Sequence | PBM 8-mer E-score |
| --- | --- |
| ACACGACC | 0.0326 ± 0.019 |
| CTACGGGA | 0.0112 ± 0.028 |
| GCATGTGA | 0.314 ± 0.013 |
| AAGGGCGT | -0.0104 ± 0.031 |
| ATATTAAA | 0.24 ± 0.03 |
| ACGTTATC | 0.133 ± 0.013 |
| CATGTGCG | 0.296 ± 0.028 |
| CTGCTAAC | -0.118 ± 0.073 |
| CCGAAAGA | -0.0212 ± 0.033 |
| CAGGCCCC | -0.0835 ± 0.04 |
| GTGTGTAA | 0.0936 ± 0.013 |
| CCAGCCGA | -0.272 ± 0.029 |
| ATCACGTG | 0.481 ± 0.006 |
| ACGGTCCA | -0.222 ± 0.021 |
| ACAGCAGT | -0.155 ± 0.016 |
| ACGTGCAA | 0.3 ± 0.035 |
| CTAATGGA | -0.125 ± 0.0031 |
| CGTAGGCA | -0.0828 ± 0.077 |
| GCATGACA | 0.2006 ± 0.0015 |
| GATTAAAC | 0.0366 ± 0.087 |
| ATGTAACA | 0.239 ± 0.027 |
| ACGCGCGG | 0.118 ± 0.018 |
| GCTAAAAC | -0.101 ± 0.028 |
| CACCTGGC | 0.0136 ± 0.041 |
| AACAATAC | 0.236 ± 0.036 |

| Sequence | PBM 8-mer E-score |
| --- | --- |
| TGATATAA | 0.155 ± 0.021 |
| CTGCATGA | -0.175 ± 0.057 |
| CGCTGGCC | -0.289 ± 0.025 |
| AAAAGTAA | 0.157 ± 0.0098 |
| CCACGTAG | -0.0793 ± 0.044 |
| AATCGGAG | -0.0774 ± 0.087 |
| GTACTAAA | 0.0526 ± 0.051 |
| ACCATTAA | 0.284 ± 0.11 |
| CTTATAGC | -0.0275 ± 0.032 |
| TATTATCA | 0.2 ± 0.026 |
| ACTGTCCC | 0.1452 ± 0.001 |
| TTATATAA | 0.256 ± 0.13 |
| CCGGTCCA | -0.194 ± 0.12 |
| CTAACACA | 0.121 ± 0.13 |
| CCCAATGA | 0.0385 ± 0.031 |
| AGGCTAGG | 0.0514 ± 0.046 |
| CGTTGCAA | -0.0452 ± 0.0072 |
| TTACAAAA | 0.225 ± 0.024 |
| ACAAATGT | 0.277 ± 0.073 |
| AAAAGTAC | 0.155 ± 0.029 |
| CCAATCAC | 0.158 ± 0.025 |
| GGAGTTCA | 0.024 ± 0.016 |
| GAAATACA | -0.0415 ± 0.044 |
| AAATTATG | 0.127 ± 0.011 |
| CCGTGTAA | -0.00838 ± 0.1 |

| Sequence | PBM 8-mer E-score |
| --- | --- |
| ACTGTGCA | -0.0882 ± 0.057 |
| ACGTAACC | 0.109 ± 0.1 |
| ATTACATA | 0.24 ± 0.039 |
| ATTTCCTA | 0.135 ± 0.027 |
| CGTAACAA | 0.136 ± 0.087 |
| ACCATGTA | 0.162 ± 0.065 |
| GTCAGCTA | -0.148 ± 0.085 |
| CATAACCA | 0.165 ± 0.033 |
| AGTCGGTC | -0.181 ± 0.0094 |
| GGAAAAGA | 0.0579 ± 0.031 |
| TATCAACA | 0.192 ± 0.053 |
| ATAGGCGG | 0.057 ± 0.12 |
| AATGAATT | 0.128 ± 0.086 |
| TGCCAGAA | -0.0686 ± 0.042 |
| ATTTTCGG | 0.129 ± 0.056 |
| AAACATAG | 0.21 ± 0.031 |
| CAGCACCA | -0.0907 ± 0.0017 |
| CAATAATA | 0.275 ± 0.019 |
| AAACATGC | 0.248 ± 0.021 |
| ATTATTAA | 0.172 ± 0.066 |
| CCACATCG | -0.114 ± 0.056 |
| AATATATG | 0.251 ± 0.011 |
| CAAATATA | 0.137 ± 0.06 |
| AATAATTA | 0.237 ± 0.058 |
| ATTACTAG | -0.00575 ± 0.14 |

| Sequence | PBM 8-mer E-score |
| --- | --- |
| ACCATGCG | 0.243 ± 0.0064 |
| CGCGGCAA | -0.139 ± 0.079 |
| AAAAATGA | 0.2619 ± 0.0016 |
| ACATATAC | -0.00226 ± 0.03 |
| ATTTCGTC | 0.242 ± 0.011 |
| AAGACTCT | 0.0105 ± 0.12 |
| CAAGGCTA | -0.0688 ± 0.18 |
| AATTTATC | 0.15 ± 0.049 |
| CTAACTAC | -0.0993 ± 0.059 |
| TAATGGTA | 0.0384 ± 0.1 |
| AACGAAGA | 0.0931 ± 0.055 |
| AAAAATAA | 0.0936 ± 0.097 |
| AACGTGGC | 0.218 ± 0.022 |
| ATGGTGCG | -0.0696 ± 0.06 |
| AGACGTCG | -0.117 ± 0.066 |
| CATGTGCC | 0.327 ± 0.011 |
| CCCATGCG | 0.187 ± 0.058 |
| AATCCGAT | -0.0748 ± 0.11 |
| AGATCTAG | -0.118 ± 0.06 |
| TAAAAAAA | 0.123 ± 0.0092 |
| ATCAACAG | 0.106 ± 0.018 |
| CCATGCGC | 0.153 ± 0.069 |
